Assay type in all cases: functional
In assay [1] the target is Solute carrier family 2, facilitated glucose transporter member 1 (Homo sapiens) (UniProt P11166). Put plainly: ST_JUDE_LEISH: Cytotoxicity at 2uM final concentration against transgenic Leishmania Mexicana promastigotes LmGLUT1 that are glucose transport deficient and complemented with the human glucose transporter GLUT1. Activity is measured by DNA content using SYBR green in vitro.

Assay [2] has as its target Hexose transporter 1 (Plasmodium falciparum) (UniProt O97467). The assay is described as follows: ST_JUDE_LEISH: Cytotoxicity at 2uM final concentration against transgenic Leishmania Mexicana promastigotes LmPfHT that are glucose transport deficient and complemented with the Plasmodium falciparum hexose transporter. Activity is measured by DNA content using SYBR green in vitro.

The target of assay [3] is Glucose transporter (Leishmania mexicana) (UniProt O61059). Put plainly: ST_JUDE_LEISH: Cytotoxicity at 2uM final concentration against transgenic Leishmania Mexicana promastigotes LmGT2 that are glucose transport deficient and complemented with the L. Mexicana glucose transporter 2. Activity is measured by DNA content using SYBR green in vitro.

Solute carrier family 2, facilitated glucose transporter member 1 (Homo sapiens), sequence (P11166 whole entry): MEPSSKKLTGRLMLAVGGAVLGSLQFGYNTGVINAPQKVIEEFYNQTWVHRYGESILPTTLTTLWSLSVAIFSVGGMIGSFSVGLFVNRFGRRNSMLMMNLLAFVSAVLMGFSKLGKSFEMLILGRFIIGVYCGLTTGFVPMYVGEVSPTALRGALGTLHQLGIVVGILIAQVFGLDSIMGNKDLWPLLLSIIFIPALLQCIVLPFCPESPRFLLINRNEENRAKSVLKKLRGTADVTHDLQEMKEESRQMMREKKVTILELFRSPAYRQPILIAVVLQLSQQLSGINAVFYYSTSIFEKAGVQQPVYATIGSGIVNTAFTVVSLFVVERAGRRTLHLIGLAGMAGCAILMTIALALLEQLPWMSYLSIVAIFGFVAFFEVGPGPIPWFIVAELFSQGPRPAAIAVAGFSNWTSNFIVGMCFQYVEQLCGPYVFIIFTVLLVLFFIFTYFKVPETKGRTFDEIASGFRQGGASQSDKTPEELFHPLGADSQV

Broadly, the inhibition is the drop in the measured response relative to a control, in per cent. For `O=C(Cc1n[nH]c(=O)c2ccccc12)Nc1cccc(C(=O)Nc2cccc(C(F)(F)F)c2)c1`, the inhibition in assay [1] was 3.52%; in assay [2], 4.12%; in assay [3], 2.16%.

For `CCN(CCCN1CCCCC1)c1cc(C)nc(Nc2ccc(C(C)C)cc2)n1`, the figures for the inhibition in assay [1], in assay [2] and in assay [3] were -0.68%, 1.56% and 2.4%, respectively.

As for `CC1(C)N=C(N)N=C(N)N1OCCCOc1cccc(C(=O)O)c1`, the inhibition in assay [1] came to 5.03%; in assay [2], 5.61%; in assay [3], 3.22%.

Take `O=C(/C=C/c1ccc(Cl)c(Cl)c1)NCCCCCN1CCC(c2c[nH]c3ccc(O)cc23)CC1`: the values for the inhibition in assay [1], in assay [2] and in assay [3] were 2.16%, 1.31% and 1.25%, respectively.

For the compound `CC(C)CCNCc1ccc(OCc2cccc(COc3ccc(CNCCC(C)C)cc3I)c2)c(I)c1`, the inhibition is 0.58% in assay [1], -0.4% in assay [2] and -0.23% in assay [3].

On to `O=C(Nc1cccc(-c2ccc(-c3nc4cc(F)ccc4[nH]3)cc2)c1)c1csnn1`, for which the inhibition was determined as 12.4% in assay [1], 11.9% in assay [2] and 11.1% in assay [3].

In the case of `CCOC(=O)c1c(CN(CC)CC)n(-c2ccccc2)c2cc(Br)c(O)cc12`, the inhibition in assay [1] stood at 2.14%; in assay [2] it was 3.81%; in assay [3] it was 1.76%.

As for `COc1ccc2c(=NN=Cc3ccncc3)cc(C)[nH]c2c1`, the inhibition came out at 4.05% in assay [1], 3.94% in assay [2] and 3.63% in assay [3].

As to `N#Cc1cccc(NC(=O)Nc2ccc(-c3cccc(-c4nc5cc(F)ccc5[nH]4)c3)cc2)c1`, the inhibition in assay [1] came to 3.67%; in assay [2], 1.58%; in assay [3], 4.18%.

As to `Nc1ncc(-c2cn[nH]c2)cc1-c1nc2cc(Cl)cnc2[nH]1`, the inhibition was 3.35% in assay [1], 1.4% in assay [2] and 1.93% in assay [3].

In the case of `COc1cc2c(cc1OCCN1CCC(N)CC1)N(C(=O)/C=C/c1ccccc1Cl)CC2`, the figures for the inhibition in assay [1], in assay [2] and in assay [3] were 11.3%, 10.8% and 12.8%, respectively.

`CC(=O)Nc1nc(C(=O)Nc2cccc(-c3ccc(-c4nc5ccccc5[nH]4)cc3)c2)cs1`: the results for the inhibition in assay [1], in assay [2] and in assay [3] were 13%, 11.8% and 10.3%, respectively.

With `COc1c(C2CCN(CCCCNC(=O)c3cc(-c4ccc(C#N)cc4)n[nH]3)CC2)ccc2c1CCCC2`, the inhibition in assay [1] is -0.72%; in assay [2] it was 0.62%; in assay [3] it was 1.75%.

With `COc1ccccc1C(=O)N1CCN(Cc2cccs2)CC1`, the results for the inhibition in assay [1], in assay [2] and in assay [3] were 7.76%, 7.28% and 9.06%, respectively.

For `C[C@@H](CNc1ccnc(Nc2ccc3[nH]c(=O)[nH]c3c2)n1)c1ccccc1`, the inhibition in assay [1] is -3.02%; in assay [2], -0.02%; in assay [3] it was -0.41%.

For `CCC(CC)(Cc1ccccc1)NC(=O)[C@H](Cc1ccc(OC)c(OC)c1)Nc1ccc(C#N)c2ccccc12`, the inhibition amounted to 2.88% in assay [1], 2.31% in assay [2] and 3.47% in assay [3].

For the compound `CN1CCN(c2ccc(Nc3ncc(C#N)c(Nc4ccccc4C(N)=O)n3)cc2)CC1`, the inhibition in assay [1] came out at 75.6%; in assay [2], 81.4%; in assay [3], 55.1%.

`Cc1nc(NC(=N)N)nc2ccc(C(C)(C)C)cc12`: the inhibition in assay [1] was 0.73%; in assay [2], 0.81%; in assay [3] it was 1.22%.

Turning to `O=C(NCCCCN1CCC(c2c[nH]c3ccccc23)CC1)c1ccc(-c2ccc(C(F)(F)F)cc2)cc1`, the inhibition is 0.97% in assay [1], 0.63% in assay [2] and -0.72% in assay [3].

On to `COc1ccc(-c2ccc(NC(=O)c3cccc(C#N)c3)cc2)cc1CN1CCN(C)CC1`, for which the results for the inhibition in assay [1], in assay [2] and in assay [3] were 4.33%, 6.51% and 1.6%, respectively.

`O=C(Nc1cc(Cl)cc(Cl)c1)c1cnn(-c2ccc(F)cc2)c1C1CCNCC1`: the results for the inhibition in assay [1], in assay [2] and in assay [3] were -0.33%, -0.39% and 1.72%, respectively.

Consider `O=C(/C=C/c1ccc(Cl)c(Cl)c1)NCCCCCN1CCC(NC(=O)Nc2ccccc2F)CC1`, for which the inhibition is 0.1% in assay [1], 4.13% in assay [2] and -0.91% in assay [3].

For `CC(C)(C)C(Cn1ccnc1)NCc1c[nH]nc1-c1ccc(-c2ccccc2)cc1` (configuration not stated), the inhibition worked out at 11.2% in assay [1], 16.9% in assay [2] and 11.5% in assay [3].

Consider `Nc1nc(N)c2cc(Cc3ccccc3Cl)cnc2n1`, for which the inhibition in assay [1] is -0.18%; in assay [2] it was 2.28%; in assay [3], 1.45%.

Take `CCCCCCCN1CC[C@@H](CCCc2ccnc3ccc(OC)cc23)[C@@H](CNC)C1`: the inhibition in assay [1] is 0.83%; in assay [2], -1.11%; in assay [3] it was -0.87%.

Turning to `COc1ccccc1CNC(=O)c1cc(C2CC2)nc2c1cnn2C(C)C`, the values for the inhibition in assay [1], in assay [2] and in assay [3] were 15.2%, 11.5% and 8.12%, respectively.

Turning to `CN(C)CCCNCc1ccc(-c2ccc(CNCCOc3ccccc3)cc2)cc1`, the inhibition in assay [1] amounted to 2.4%; in assay [2], 4.11%; in assay [3], 2.46%.

Turning to `Cc1nc(N)nc(N)c1CCCOc1ccc(Br)cc1`, the values for the inhibition in assay [1], in assay [2] and in assay [3] were 6.19%, 4.15% and -1.62%, respectively.

In the case of `CCOc1ccc(OCC(=O)Nc2nc(-c3ccc(OC)cc3)c(C)s2)cc1`, the inhibition in assay [1] is 0.75%; in assay [2] it was 1.74%; in assay [3], 1.45%.

On to `CC(C)CN(C)Cc1ccc(-c2ccc(-c3nc4ccccc4[nH]3)s2)cc1`, for which the inhibition was -1.24% in assay [1], -0.64% in assay [2] and -1.65% in assay [3].

Take `COc1cc2nc(Nc3ccc4c(c3)OCCO4)nc(N)c2cc1OC`: the inhibition in assay [1] was -0.32%; in assay [2], -0.78%; in assay [3] it was 1.75%.

As for `COc1ccccc1C(=O)Nc1ccc(Nc2nc(C)cc(N3CCOCC3)n2)cc1`, the inhibition turned out to be 4.83% in assay [1], 4.3% in assay [2] and 5.97% in assay [3].

Take `Cc1cccc(CN2CCC(CNC(=O)c3cc4c(-c5ccccc5F)nn(C)c4s3)CC2)c1`: the inhibition turned out to be 4.22% in assay [1], 3.22% in assay [2] and 2.82% in assay [3].

As to `CC(C)(Oc1c(C2CCN(CCCCNC(=O)c3ccc(-c4ccc(Cl)cc4)cc3)CC2)ccc2c1CCCC2)C(N)=O`, the inhibition was -2.15% in assay [1], -0.94% in assay [2] and -1.84% in assay [3].

The values are drawn from ChEMBL document CHEMBL3433997, “St. Jude Leishmania screening dataset” (2016).
